Test results: PubChem BioAssay AID2557 (NMMLSC, 2010)
Values joined by “and” are separate entries in the source; they are usually repeats but may differ in a detail not shown here. Identical values can stand only once. Screen size: about 330,000 compounds; about 650 (0.2%) were called active. No stated cut-off is given here; in the data, active means inhibition above about 50%; inactive means the rest. Shown is part of a subset that was picked to be rich in actives. More than one record can exist for a structure, and the calls need not agree.

biological target: Integrin alpha-4 (Homo sapiens) (UniProt P13612); experiment: inhibition in human VLA-4 binding assay, primary screen, VLA-4 allosteric modulator project, MLPCN library, flow cytometry, VLA-4 expressing cells (AID 2557); conditions: ligand binding flow cytometry, stronger effect = higher value, about 7 µM as worked out from the volumes in the protocol
Sequence (P13612 whole entry, looked up): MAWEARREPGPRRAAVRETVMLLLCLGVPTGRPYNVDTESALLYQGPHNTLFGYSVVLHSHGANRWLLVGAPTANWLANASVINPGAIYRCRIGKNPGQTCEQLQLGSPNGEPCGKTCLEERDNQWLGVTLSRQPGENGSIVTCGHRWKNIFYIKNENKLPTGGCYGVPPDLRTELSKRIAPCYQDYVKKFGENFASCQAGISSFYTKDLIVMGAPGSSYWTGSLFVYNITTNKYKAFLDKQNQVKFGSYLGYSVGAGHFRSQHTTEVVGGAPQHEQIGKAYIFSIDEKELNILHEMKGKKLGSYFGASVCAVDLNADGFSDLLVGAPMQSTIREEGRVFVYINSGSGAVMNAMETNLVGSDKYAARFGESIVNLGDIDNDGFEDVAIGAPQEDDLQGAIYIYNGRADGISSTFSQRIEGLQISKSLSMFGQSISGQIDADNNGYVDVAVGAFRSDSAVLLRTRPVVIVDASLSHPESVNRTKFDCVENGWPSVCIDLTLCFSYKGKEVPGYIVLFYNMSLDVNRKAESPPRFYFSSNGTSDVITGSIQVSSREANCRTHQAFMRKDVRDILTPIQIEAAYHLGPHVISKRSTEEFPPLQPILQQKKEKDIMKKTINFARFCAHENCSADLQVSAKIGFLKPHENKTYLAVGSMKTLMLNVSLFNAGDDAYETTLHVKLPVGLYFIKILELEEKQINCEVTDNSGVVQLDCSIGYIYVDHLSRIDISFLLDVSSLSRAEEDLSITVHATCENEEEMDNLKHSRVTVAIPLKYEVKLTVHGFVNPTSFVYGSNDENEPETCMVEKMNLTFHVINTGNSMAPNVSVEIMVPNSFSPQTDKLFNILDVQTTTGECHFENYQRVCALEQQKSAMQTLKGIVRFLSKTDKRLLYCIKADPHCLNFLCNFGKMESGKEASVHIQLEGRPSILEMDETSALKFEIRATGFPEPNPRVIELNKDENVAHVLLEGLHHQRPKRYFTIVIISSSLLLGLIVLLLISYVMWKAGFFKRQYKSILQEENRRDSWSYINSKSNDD

SMILES | inhibition
O=C(c1ccco1)N(Cc1nc2ccccc2c(=O)[nH]1)C1CCCC1 | -4.47% (inactive)
CCOC(=O)c1sc(C)c2c1NC(C)(c1cccc3ccccc13)NC2=O (stereo not drawn) | -0.92% (inactive)
O=C(c1cccnc1)N1CCN(S(=O)(=O)c2cccs2)CC1 | 0.7% (inactive)
CCCCn1c(N)c(N(CCC(C)C)C(=O)COC(=O)c2cccnc2OCC)c(=O)[nH]c1=O | -4.24% (inactive)
Cn1c(=O)c2c(nc(N/N=C/c3cccs3)n2Cc2ccc(Br)cc2)n(C)c1=O | 7.63% (inactive)
O=C(Nc1nc(-c2ccco2)c(-c2ccco2)s1)c1ccco1 | -14.9% (inactive)
COC(=O)N/N=C/c1ccc(-c2ccc(Cl)c(Cl)c2)o1 | 12.9% (inactive)
CN1CCN(CC(=O)Nc2cccc([N+](=O)[O-])c2)CC1 | -3.14% (inactive)
Cc1ccccc1OC(=O)Cn1c(C(F)(F)F)nc2ccccc21 | 7.11% (inactive)
Cc1ccc2nc(SCc3cn4c(C)cc(C)nc4n3)[nH]c2c1 | 9.58% (inactive)
Cc1cc(C(=O)Nc2c(C)nn(Cc3ccccc3)c2C)on1 | 34.7% (inactive)
Cc1cccc(C)c1N1CCN(S(=O)(=O)N2CCCCC2)CC1 | -7.93% (inactive)
CSCc1cc(N(C)C)nc(SCc2ccc(Cl)cc2Cl)n1 | -0.25% (inactive)
COc1ccccc1CNC(=O)c1ccc(Cl)c(S(=O)(=O)N2CCCC2)c1 | 4.64% (inactive)
Cc1ccc(SCC(=O)Nc2ncc(C)s2)cc1 | -0.13% (inactive)
CCN(CC)S(=O)(=O)c1ccc(OC)c(NC(=O)CCc2c(C)noc2C)c1 | 9.08% (inactive)
COCC1CCCN(Cc2nc(-c3ccc4c(c3)OCO4)no2)C1 (stereo not drawn) | 9.31% (inactive)
CCC(C)(C)NC(=O)C(c1cccc(OC)c1OC)N(CC(C)C)C(=O)CCC(=O)Nc1cc(C)on1 (stereo not drawn) | 1.27% (inactive)
CCc1c(O)nc(SCC(=O)Nc2ccccc2)n(C(C)CC)c1=O (stereo not drawn) | 9.62% (inactive)
O=C(O)c1ccc(-n2cccc2)cc1O | 7.46% (inactive)
CCCC[C@@H]1CN=C(N)N1CCc1cc(C(F)(F)F)cc(C(F)(F)F)c1 | 8.42% (inactive)
O=C(C1CCCO1)N1CCN(C(=S)NC2CC2)CC1 (stereo not drawn) | 8.17% (inactive)
CCc1ccc2c(c1)C1(NN=C(c3ccccc3)S1)C(=O)N2 (stereo not drawn) | 92.2% (active)
Cc1noc(C)c1CSCC(=O)N(CCC(C)C)c1c(N)n(Cc2ccccc2)c(=O)[nH]c1=O | -2.16% (inactive)

SMILES | inhibition
Cn1cnc2c1c(=O)n(Cc1ccccc1C#N)c(=O)n2C | 0.49% (inactive)
Cc1nc(NC(=O)C2CCCCC2)sc1C | 3.52% (inactive)
O=C(COC(=O)c1ccccc1O)NCc1ccco1 | -3.83% (inactive)
COc1ccc(OCC(=O)NNC(=O)C2CCC2)cc1 | 13.2% (inactive)
Cc1ccc(NC(=O)OCCNC(=O)c2ccncc2)cc1 | -1.13% (inactive)
O=C(NCCc1c[nH]c2ccccc12)c1cccc(Br)c1 | 2.59% (inactive)
O=C1NC2(CCCCC2)N=C1c1ccccc1 | 7.05% (inactive)
O=C(Nc1ncccc1O)c1ccc(C(=O)c2ccccc2)cc1 | 16.6% (inactive)
CC(C)Cn1cnc2c1c(=O)n(CC(O)c1ccccc1)c(=O)n2CC(C)C (stereo not drawn) | -0.03% (inactive)
CC(=NCc1ccc2c(c1)OCO2)C1=C(O)c2ccccc2C1=O | 3.18% (inactive)
COCCN1C(=O)C(=O)/C(=C(/O)c2ccc(S(=O)(=O)N3CCCCC3)cc2)C1c1ccc(OC)c(OC)c1 (stereo not drawn) | -2.1% (inactive)
CCOC(=O)c1ccc(N2C(=O)CC(N3CC(C)OC(C)C3)C2=O)cc1 (stereo not drawn) | 108% (active)
O=c1[nH]nc(SCCS(=O)(=O)c2ccc(F)cc2)n1-c1ccccc1C(F)(F)F | 3.05% (inactive)
CCOc1cc(C(=S)N2CCOCC2)ccc1OS(=O)(=O)c1ccc(Br)cc1 | 6.18% (inactive)
COc1ccc(C(=O)Oc2ccc(-c3nnco3)cc2)cc1S(=O)(=O)N1CCOCC1 | -1.94% (inactive)
CC1(C)S[C@@H]2[C@H](NC(=O)COc3ccccc3)C(=O)N2C1C(=O)OCc1ccccc1 (stereo partly drawn) | -9.56% (inactive)
Cc1c(CN2CCC(CO)(CCOc3ccccc3)CC2)[nH]c2ccc(Cl)cc12 | 54.3% (active)
O=C(COc1ccc(S(=O)(=O)NCCc2ccccc2)cc1)N1CCCC1 | 3.9% (inactive)
Cc1cccc(NC(=O)NC2(C)CCS(=O)(=O)C2)c1 (stereo not drawn) | 7.4% (inactive)
Cc1c(C=O)c2ccccn2c1C(=O)c1ccncc1 | 11.9% (inactive)
CN(c1ccccc1)S(=O)(=O)c1ccc(Cl)c(C(=O)OCC(=O)NCc2ccco2)c1 | 17.3% (inactive)
CCCNS(=O)(=O)c1ccc2c(c1)CCCN2C(C)=O | 9.08% (inactive)
COc1ccc(Nc2cc(Sc3ccc(OC)cc3)ncn2)cc1 | 4.33% (inactive)
O=C(Nc1ccc(Br)cc1)C1CCC(=O)N1Cc1ccccc1Cl (stereo not drawn) | 28.5% (inactive)

SMILES | inhibition
Cc1ccccc1CN1CCNC(=O)C1CC(=O)NCCC1=CCCCC1 (stereo not drawn) | -8.93% (inactive)
CC(=O)n1cc([C@H]2C=C(C(=O)N3CCOCC3)O[C@@H](OCc3ccc(CO)cc3)C2)c2ccccc21 | -20.8% (inactive)
Cc1ccc(N(C(=O)CNC(=O)c2ccco2)C(C(=O)NC2CCCC2)c2ccncc2)cc1 (stereo not drawn) | -11.3% (inactive)
CS(=O)(=O)n1nc(-c2ccco2)nc1N | 15.3% (inactive)
Cc1cc(C)nc(Nc2n[nH]c(-c3ccccc3N)n2)n1 | 2.65% (inactive)
COc1ccc(N=C2SC(C(=O)Nc3ccc(F)cc3)CC(=O)N2C)cc1 (stereo not drawn) | 5.98% (inactive)
Cc1ccc(N(CC(O)CN2CCCC2)S(=O)(=O)c2ccccc2)cc1 (stereo not drawn) | 4.52% (inactive)
CC(C)(C)C(=O)Cn1c(NCCO)nc2ccccc21 | -16.2% (inactive)
Cc1cccc2nc(CSc3nc4[nH]ncc4c(=O)n3-c3cccc(Cl)c3)cc(=O)n12 | 0.93% (inactive)
O=C(NCc1nnc(SCC(=O)N2CCC(Cc3ccccc3)CC2)o1)c1ccco1 | -6.21% (inactive)
Cc1cc(C)nc(/N=C2\NC(=O)CC(C(=O)O)N2c2ccc(Cl)cc2Cl)n1 (stereo not drawn) | -2.34% (inactive)
CC1(C)Cc2cccc(OCC(=O)N3CCN(c4ccc([N+](=O)[O-])cc4)CC3)c2O1 | -21.6% (inactive)
Cc1cnc(NC(=O)c2ccccn2)s1 | 11.4% (inactive)
COc1ccc(-n2ncc3c2CC(C)(C)CC3NC(=O)CCc2c(C)nn(C)c2C)cc1 (stereo not drawn) | 4.43% (inactive)
Cc1nn(CC(=O)Nc2ccc(N(C)C)cc2)c(C)c1[N+](=O)[O-] | -13.4% (inactive)
Cc1noc(COc2ccccc2OCc2onc(C)c2Cl)c1Cl | -0.81% (inactive)
CC1(C)S[C@@H]2[C@H](N=CN3CCCCCC3)C(=O)N2[C@H]1C(=O)O | 4.34% (inactive)
COC(=O)[C@@H]1C[C@H]2CC[C@H](O)C[C@H]2N1Cc1ccc(N2CCN(C)CC2)cc1 | -1.75% (inactive)
CC1(C)SC2C(NC(=O)COc3ccccc3)C(=O)N2C1C(=O)O (stereo not drawn) | 5.73% (inactive) and 56.2% (active)
Nc1nc(SCC(=O)NNc2c(Cl)cc(Cl)cc2Cl)n[nH]1 | -17.3% (inactive)
COc1cccc(N2C(=O)CC(N3CCc4ccccc4C3)C2=O)c1 (stereo not drawn) | -4.39% (inactive)
O=C(COC(=O)c1ccco1)NCc1ccc(Cl)cc1 | 5.08% (inactive)
NNC(=O)COc1ccc(C2SCCS2)cc1 | 54.2% (active)
COc1ccccc1/C=C/C(=O)OCC(=O)NC1CCCCCC1 | 9.38% (inactive)

SMILES | inhibition
O=C(c1cc2ccccc2o1)N1CCN(S(=O)(=O)c2ccc(Cl)s2)CC1 | 2.54% (inactive)
CC(C)(C)NC(=O)NC(=O)COC(=O)Cn1c(C(F)(F)F)nc2ccccc21 | 60.1% (active)
O=C(CN(C(=O)c1nsc(Cl)c1Cl)c1cccc(F)c1)NC1CCCC1 | 5.34% (inactive)
CCOc1cc(NC(=S)NCCCN(C)C)c(OCC)cc1NC(=O)C1CC1 | -0.39% (inactive)
COCCOC(=O)C1=C(C)Nc2nc(C)nn2C1c1ccccc1 (stereo not drawn) | 76% (active)
Cc1cc(C)cc(NC(=O)COC(=O)c2cc(C)oc2C)c1 | 3.64% (inactive)
Cc1nc2ccccc2c(=O)n1NC(=O)c1ccc(Cl)c([N+](=O)[O-])c1 | 8.96% (inactive)
Cc1[nH]c2ccccc2c1SCC(=O)Nc1nccs1 | 4.64% (inactive)
Cc1nnc(SCC(=O)Nn2cnnc2)s1 | -1.38% (inactive)
CC1CC(C)CN(S(=O)(=O)c2cccc(C(=O)N3C(=O)c4cccc(N)c4C3=O)c2)C1 (stereo not drawn) | 3.91% (inactive)
COC(=O)[C@@H]1C[C@@]2(O)[C@@H](O)[C@@H](O)[C@@H](O)C[C@H]2N1Cc1ccc(C)s1 | 23.4% (inactive)
CC(C)(C)C1CCC(C(=O)Nc2cccnc2)CC1 (stereo not drawn) | 13.3% (inactive)
O=C(CN(C(=O)CNC(=O)c1cccs1)c1cccc(F)c1)NC1CCCCC1 | 5.25% (inactive)
O=C(Nc1ccccc1Cl)NC1(C(=O)N2CCOCC2)CCCCC1 | 10.7% (inactive)
Cc1cc(C)cc(C(=O)NCC(=O)OCC(=O)N2CCCCC2)c1 | 51.9% (active)
CC(=O)N1CCc2cc(S(=O)(=O)Nc3ccccc3N3CCN(C)CC3)ccc21 | 54% (active)
Cc1cc(OCCN2CCCC2)cc(C(C)C)c1 | -8.43% (inactive)
Cc1c(NC(=O)c2c([N+](=O)[O-])cnn2C)c(=O)n(-c2ccccc2)n1C | 17.6% (inactive)
Cc1ccnc(NC(=O)c2ccco2)n1 | 63.2% (active)
Cc1ccc(NC(=O)Nc2cccnc2)cc1 | 2.64% (inactive)
Cc1ccc(C2NC(=S)NC3=C2N2CCC3CC2)cc1 (stereo not drawn) | 2.28% (inactive)
